In all, about 370,000 compounds went through this assay and about 3,800 (1%) were called active. The sample holds actives, similar compounds and a random draw of the others, so the mix is not that of the screen. No stated cut-off is given here; in the data, active means activation above about 7.8%; inactive means the rest.
Experiment: SMARCA2 (BRM) function activators, primary screen, cell-based, luminescence, high throughput (AID 652017);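 further: 0% = vehicle wells and 100% = reference activator wells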
Conditions: MG213 cells, MMTV-luciferase reporter, dexamethasone, overnight; at 9.1 µM; hits give high values

activation, active:
Cc1ccc(NC(=O)c2cc3ccccc3o2)cc1 8.36%, Cc1ccnc(NC(=O)C2CCN(S(=O)(=O)c3c(C)c(C)cc(C)c3C)CC2)c1 9.5%, CC1CCCCC1NC(=O)CN1CCC(O)(c2ccc3c(c2)OCO3)CC1 (configuration not stated) 8.42%, COc1ccc(OCc2cccc(C(=O)N3CCCC3)c2)cc1 7.84%, CC(=O)Oc1ccc(C(=O)Nc2nccs2)cc1 9.12%, Cc1n[nH]c(=O)nc1N/N=C/c1cccs1 9.22%, COc1c(O)cc2oc(-c3ccc(O)c(O)c3)cc(=O)c2c1O 8.25%, CCC(=O)Nc1ccc2nn(-c3ccc(F)cc3)nc2c1 9.02%, COC(=O)c1sc(-c2ccc(C(C)(C)C)cc2)cc1NC(=O)/C=C/C(=O)O 9.14%, Cn1cccc1/C=N/NC(=O)c1ccc(OC(F)(F)C(F)F)cc1 8.72%, COC(=O)c1ccc(NCc2cc(O)ccc2O)cc1 8.39%, Cc1ccccc1C1=N/C(=C/c2cccnc2)C(=O)O1 10.3%, COC(=O)c1ccc(/C=C2/C(=O)Oc3ccccc32)cc1 10.5%, O=C(NCC1CCCO1)c1cc2c(s1)CCCC2 (configuration not stated) 10.9%, O=C(NC1CCCC1)C(=O)c1c[nH]c2ccccc12 10.3%

activation, inactive:
Cc1ccc(Cn2cc(CN3[C@@H](CC(C)C)COc4ccc(Cl)cc4S3(=O)=O)nn2)cc1 0.91%, COc1ccc(CCNC(=O)CSc2nc3c([nH]2)c(=O)n(C)c(=O)n3C)cc1 -2.8%, CC(=O)Nc1ccc(OC[C@@H](O)CN2CCC(C(O)(c3ccccc3)c3ccccc3)CC2)cc1 -1.46%, Nn1c(SCC(=O)Nc2ccc(S(N)(=O)=O)cc2)nnc1-c1n[nH]c2c1CCC2 0.23%, CCC(C(=O)NC(C)(C)C)n1c(-c2ccccc2)nc2ccccc21 (configuration not stated) -0.72%, COc1ccccc1C(=O)CSc1nnc(-c2ccccn2)n1-c1ccccc1 5.55%, CN(CCc1ccccc1)C(=O)Cn1nc(-c2ccccc2)ccc1=O -2.33%, COC(=O)Cc1ccc(NC(=S)NCc2ccco2)cc1 -1.02%, CCOC(=O)[C@]12CCCC=C1N(Cc1ccc(OC)cc1)C(=O)[C@@H]2CC(=O)N1CCOCC1 1.91%, Cc1ccc(-n2c(COc3ccccc3)nnc2SCC(=O)Nc2ccc3c(c2)OCCO3)cc1 -5.34%, O=C(NC1CCCCN(Cc2cccc(C(F)(F)F)c2)C1=O)c1ccccc1I (configuration not stated) -2.23%, COC(=O)C1CN(Cc2cn(Cc3ccc(F)cc3)nn2)CCS(=O)(=O)N1Cc1ccc(Cl)cc1 (configuration not stated) -3.03%, COCC(=O)Nc1c(I)c(C(=O)NCC(O)CO)c(I)c(C(=O)N(C)CC(O)CO)c1I (configuration not stated) -1.43%, C=CCN1C(C(=O)OC)CN(Cc2cn(Cc3ccccc3)nn2)CCS1(=O)=O (configuration not stated) 1.74%, Cc1ccc(/C=N/NC(=O)C(NC(=O)c2ccccc2)c2n[nH]c(=O)c3ccccc23)cc1 (configuration not stated) -1.07%, C[C@H](CO)N1C[C@H](C)[C@@H](CN(C)S(=O)(=O)c2ccc(F)cc2)Oc2ccc(NC(=O)CCC(F)(F)F)cc2C1=O 1.28%, O=C(c1c[nH]c2ccccc12)N1CCC(Oc2cccnc2)CC1 3.83%, COc1ccc(-n2c(SCC(=O)NC3CCCC3)nnc2-c2ccncc2)cc1 -4.56%, CSc1ccc(CNCCN2CCOCC2)cc1 -0.08%, CCOC(=O)[C@]12CCCC3=C1N(CCC3)C(=O)[C@@H](CC(=O)NCC13CC4CC(CC(C4)C1)C3)C2 -3%, C=CCN1C(=O)[C@H](CC(=O)N2CCN(C(=O)OCC)CC2)[C@@]2(C(=O)OCC)CCCC=C12 -0.21%, CC(OC(=O)CNC(=O)c1ccco1)C(=O)Nc1ccc(Cl)cn1 (configuration not stated) -2.28%, CN(C)c1nc(NN)nc(Nc2ccc(F)cc2)n1 -0.18%, Cc1ccc(S(=O)(=O)CC(=O)Nc2c(C)n(C)n(-c3ccccc3)c2=O)cc1 -1.75%, O=C(C1CCCO1)N(Cc1ccccc1)c1ccccc1 (configuration not stated) -1.33%, N#Cc1ccccc1OC[C@@H](O)CN1CCC(C(O)(c2ccccc2)c2ccccc2)CC1 -4.74%, O=C(CSc1nnc(-c2ccccn2)n1-c1ccc(Cl)cc1)Nc1ccccc1-c1ccccc1 -4.51%, COC(=O)[C@]12C[C@H](CC(=O)NCCCN3CCCC3=O)C(=O)N(CCc3ccc(OC)c(OC)c3)C1=C[C@H](COCc1ccccc1)O[C@@H]2C -2.89%, COc1ccc(NC(=O)Cn2ncn3c(cc4ccccc43)c2=O)c(OC)c1OC 1.32%, CC(OC(=O)c1cc2ccccc2o1)C(=O)Nc1ccc(N2CCOCC2)cc1 (configuration not stated) -1.72%, Cc1ccc(OCCCCc2c(C)n[nH]c2C)cc1 -4.25%, NC(=O)Cc1ccc2sc(-c3ccccc3)nc2c1 2.7%, C=CCc1ccc(OCCOc2cccc(/C=N/n3cnnc3)c2)c(OC)c1 2.79%, CCOC(=O)CNC(=O)N(C)[C@H]1C[C@H]2c3[nH]c4c(-c5ccc6c(c5)OCO6)cccc4c3CCN2C(=O)[C@H]1[C@H](C)O -1.46%, COCCCNC(=O)C[C@H]1C[C@@]2(C(=O)OC)C(=C[C@H](C(C)(C)C)O[C@@H]2C)N(Cc2ccc(Cl)cc2Cl)C1=O -4%, CCNC(=S)N1CCN(S(=O)(=O)c2ccc(Cl)s2)CC1 -1.32%, Brc1ccc2nc(-c3ccccc3)c(Cc3ccccc3)n2c1 3.02%, O=C(COC(=O)c1cccnc1Cl)NC12CC3CC(CC(C3)C1)C2 -0.27%, COc1ccc(CN2C/C(=C/c3ccccc3)N3C(=O)C[C@@H](c4ccccc4)N=C23)c(OC)c1 -4.07%, Cc1ccc(Nc2ccccc2N)cc1 0.3%, CC(C)(C)OC(=O)NCCc1ccccc1/C=C/S(=O)(=O)NCc1ccc(F)cc1 -3.29%, Clc1ccc(C(Cn2ccnc2)OCc2ccsc2Cl)c(Cl)c1 (configuration not stated) -7.85%, Clc1ccc(Nc2ccc3ccccc3n2)cc1 5.05%, C=CCn1c(=O)c2ccccc2n2c(SCC(=O)N3CCCc4ccccc43)nnc12 1.43%, COc1cccc(CNC(=O)C2CCCN(c3nc4ccccc4o3)C2)c1OC (configuration not stated) -3.99%, C/C(=N\NC(=S)NCc1ccccc1)C1CCCCC1 1.15%, C#CCCN([C@H](C(=O)OC)C(C)C)S(=O)(=O)c1ccc(F)cc1Br 0.37%, Cc1csc(Nc2ccc(Cl)cc2)[n+]1-c1ccc(Cl)cc1 -3.27%, CCOC(=O)CCCNC(=O)COC(=O)c1cc(Br)c(Br)s1 -1.12%, O=C(C(=O)N1CCc2ccccc2C1)c1c[nH]c2ccccc12 0.35%, O=C(CNS(=O)(=O)c1ccccc1F)N1CCN(c2ccccn2)CC1 -3.89%, CN(C(N)=NC(=O)/C=C/c1ccccc1)C(C#Cc1ccccc1)Cc1ccccc1 (configuration not stated) -4.38%, COc1cc(CNCc2ccc(OC)c3ccccc23)cc(OC)c1OC -2.64%, Cc1ccc(CN2CCCCC(NC(=O)C3CCCCC3)C2=O)cc1 (configuration not stated) -2.16%, CC(=O)c1ccc(S(=O)(=O)Nc2ccc(C(=O)NCC(c3ccccc3)N(C)C)cc2)cc1 (configuration not stated) 5.98%, COCCNC(=O)c1ccccc1-c1nc(-c2ccccc2Cl)no1 3.36%, Cc1nc2ccc(NC(=O)N3CCC(c4ccccc4)C3)cc2nc1C (configuration not stated) -3.22%, O=C(CSc1nc2ccccc2s1)NN=Cc1ccc(O)cc1O -6.37%, CCOC(=O)C1C(c2ccc(O)cc2)NC(=O)NC1(O)C(F)(F)F (configuration not stated) -2.11%, CCn1c2ccccc2c2cc(NC(=O)CSc3nnc(-c4ccccc4)n3-c3ccc(C)cc3)ccc21 -2.83%, O=C(NCC1COc2ccccc2O1)c1ccc(NC(=O)c2cc(F)ccc2F)cc1 (configuration not stated) -5.67%, COC(=O)c1cc(S(=O)(=O)N2CCN(C(=O)C3CCCO3)CC2)cn1C (configuration not stated) -1.22%, CC1Cc2ccccc2N1C(=O)CSc1nc2ccccc2o1 (configuration not stated) 1.43%, CC(C)CNc1cccc2c1S(=O)(=O)N(Cc1cn(Cc3ccc(Cl)cc3)nn1)Cc1ccccc1O2 0.35%, COc1ccc(N2CCN(CCNS(=O)(=O)c3ccc(C(C)(C)C)cc3)CC2)cc1 3.29%, O=C(Nc1ccc2sc3ccccc3c(=O)c2c1)c1ccccc1Cl 5.49%, CN(C)c1ccc(NC(=O)NC2CCCCN(Cc3ccc(Cl)cc3)C2=O)cc1 (configuration not stated) -1.53%, COc1cccc(CNC(=O)[C@H]2CCCN2C(=O)[C@H]2CCCN2C(=O)C2CCCCC2)c1 -3.87%, CCC(=O)c1c[nH]c(C(=O)NCC2CCCO2)c1 (configuration not stated) 1.33%, O=C(CCS(=O)(=O)c1ccccc1)Nc1ccc(Cl)c(Cl)c1 1.57%, C[C@H](C(=O)N(C)c1ccccc1)[C@@H](O)c1ccc2ccccc2c1 -2.92%, Cc1cc(C)n2c(Nc3c(C)cccc3C)c(CCc3ccccc3)nc2n1 0.46%
